Bioassay records: PubChem BioAssay, Broad Institute
EZH2 inh: blocks human EZH2/PRC2 H3K27 methylation; Q15910; DELFIA TRF, 1 h; inhibition, % at 12.5 µM; hit rate 0.35% among 57,000;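 active = mean inhibition of replicates at least 50% and every single replicate also reaching 50%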;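 note: dimethyl H3K27 on biotinylated H3 21-44 peptide detected by antibody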
Target sequence (Q15910 whole entry, looked up): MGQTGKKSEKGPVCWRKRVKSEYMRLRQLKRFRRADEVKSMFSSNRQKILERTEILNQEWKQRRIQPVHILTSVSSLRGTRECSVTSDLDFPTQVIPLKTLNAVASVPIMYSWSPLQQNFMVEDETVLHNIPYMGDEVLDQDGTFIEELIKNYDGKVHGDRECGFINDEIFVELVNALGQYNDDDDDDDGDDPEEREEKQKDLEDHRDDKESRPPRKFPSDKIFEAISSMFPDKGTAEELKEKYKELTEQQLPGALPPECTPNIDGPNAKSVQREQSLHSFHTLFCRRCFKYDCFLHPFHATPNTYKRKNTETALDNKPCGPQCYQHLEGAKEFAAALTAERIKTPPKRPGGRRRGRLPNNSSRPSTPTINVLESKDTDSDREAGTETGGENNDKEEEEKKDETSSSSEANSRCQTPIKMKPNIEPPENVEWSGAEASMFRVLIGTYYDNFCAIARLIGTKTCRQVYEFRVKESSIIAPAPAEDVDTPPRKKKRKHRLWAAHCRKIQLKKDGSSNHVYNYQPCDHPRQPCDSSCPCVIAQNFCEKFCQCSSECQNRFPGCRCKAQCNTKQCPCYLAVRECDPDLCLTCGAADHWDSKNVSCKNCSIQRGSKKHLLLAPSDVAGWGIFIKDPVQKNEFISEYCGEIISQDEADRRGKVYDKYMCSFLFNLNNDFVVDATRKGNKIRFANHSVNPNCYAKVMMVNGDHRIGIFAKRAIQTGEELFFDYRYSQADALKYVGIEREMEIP
A number is an active result; n = inactive. The entries come from a sample that favours hits as a whole.

SMILES	EZH2 inh
O=C(CSc1n[nH]c(-c2ccc(Cl)cc2Cl)n1)Nc1cccc(C(F)(F)F)c1	n
Cc1cccc(C)c1NC(=O)CSc1nc2c(cc1C#N)CCC2	n
Cc1c(NC(=O)COc2ccc(Br)cc2)cccc1C(=O)O	n
COc1ccc(-n2nc3cc(C)c(NC(=O)COc4ccc(Cl)cc4Cl)cc3n2)cc1	n
O=C(CSc1n[nH]c(-c2ccc(Cl)cc2Cl)n1)Nc1ccc(I)cc1	58.4
Cc1ccc(NC(=O)CSc2nc3ccccc3s2)cc1Cl	n
COc1cccc2cc(-c3nnc(SCC(=O)Nc4sc5c(c4C#N)CCCC5)n3C)oc12	n
CCOc1cccc(-c2nnc(SCC(=O)Nc3cccc(Cl)c3C)n2C)c1	n
C[C@H](CO)N1C[C@H](C)[C@@H](CN(C)Cc2ccccc2)Oc2ccc(NS(=O)(=O)c3cccs3)cc2C1=O	n
COc1ccc(OC)c(S(=O)(=O)Nc2cc([N+](=O)[O-])ccc2C)c1	n
COc1ccc(Cl)cc1NC(=O)CN(c1ccc(Cl)c(C(F)(F)F)c1)S(C)(=O)=O	n
Cc1ccc(NC(=O)c2oc3ccccc3c2NC(=O)Cc2coc3ccc(C)cc23)cc1	n
C[C@H](CO)N1C[C@H](C)[C@H](CN(C)Cc2ccc(C(=O)O)cc2)Oc2cc(/C=C/c3ccccc3)ccc2S1(=O)=O	52.1
COC(=O)C1=C(C)NC2=C(C(=O)c3ccccc32)C1c1cc(Cl)c(OCc2ccc([N+](=O)[O-])cc2)c(OC)c1 (configuration not stated)	n
CC(C)(C)C1CCc2c(sc3ncn(CC(=O)NCc4ccco4)c(=O)c23)C1 (configuration not stated)	n
C[C@@H]1CN([C@@H](C)CO)C(=O)c2cc(NS(=O)(=O)c3cccs3)ccc2O[C@H]1CN(C)Cc1ccc(-c2ccccc2)cc1	60
COc1cc([N+](=O)[O-])ccc1NC(=O)Nc1nn(Cc2ccc(Cl)c(Cl)c2)cc1Cl	n
O=C(CCCCCC(=O)N/N=C/c1ccc(O)c2ccccc12)NO	n
Cc1cc(C)c(S(=O)(=O)N(CC(=O)Nc2ccc(C(N)=O)cc2)C2CCCCC2)c(C)c1	n
CC1(C)[C@H]2CC=C(/C=N\NC(=O)CCCCC(=O)NO)[C@@H]1C2	n
Cc1cc(Cl)ccc1NC(=O)c1ccc(OCC(=O)Nc2ccccc2)cc1	n
Cc1cccc(NC(=O)CSc2nnc(-c3ccncc3)n2-c2ccc(C)c(C)c2)c1	n
C[C@@H]1CN([C@@H](C)CO)S(=O)(=O)c2ccc(C3=CCCCC3)cc2O[C@@H]1CN(C)Cc1ccccc1	n
COc1ccccc1NC(=O)c1cnc(Nc2nc3ccccc3s2)nc1C	n
Cc1ccc(C)c(NC(=O)CSc2n[nH]c(-c3ccccc3)n2)c1	n
SMILES	EZH2 inh
CC(Sc1nc(-c2ccccc2)c(C#N)c(=O)[nH]1)C(=O)Nc1ccc(Cl)cc1 (configuration not stated)	n
COC(=O)c1c(NC(=O)c2ccc(NS(C)(=O)=O)cc2)sc2c1CCCC2	n
CCOc1cccc(/C=N/NC(=O)CCCCC(=O)NO)c1OCC	n
Cc1ccc(NCc2ccc(C(=O)Nc3ccccc3)cc2)cc1C	n
Cc1ccc(N(CC(=O)Nc2cccc3ccccc23)S(C)(=O)=O)cc1Cl	n
Cc1ccc(NC(=O)COc2ccc(C(=O)Nc3ccc(Cl)cc3)cc2)cc1	n
C[C@H]1CN([C@@H](C)CO)S(=O)(=O)c2ccc(C3=CCCCC3)cc2O[C@H]1CN(C)Cc1ccccc1	56
C[C@H]1O[C@@H](O[C@H]2CC[C@@]3(C)C(CC[C@]4(C)C3CC=C3C5CC(C)(C)CC[C@]5(C(=O)O)CC[C@]34C(=O)O)C2(C)C)[C@H](O)[C@@H](O)[C@H]1O (some centres not stated)	n
COC(=O)CCCCCCC(=O)N/N=C/c1ccc(Oc2ccccc2)cc1	n
Nc1ccc(-c2nnc(SCC(=O)Nc3ccc(Br)cc3F)n2-c2ccccc2)cc1	n
CC1CC[C@]2(C(=O)OC3OC(COC4OC(CO)C(O)C(O)C4O)C(O)C(O)C3O)CC[C@]3(C(=O)O)C(=CCC4[C@@]5(C)CC[C@H](OC6OC(C)C(O)C(O)C6O)C(C)(C)C5CC[C@]43C)C2C1C (some centres not stated)	71
O=[N+]([O-])c1cccc(NC(=S)NCCn2cc(Br)cn2)c1	n
COc1cccc2c1C(=O)CC(c1ccccc1)O2 (configuration not stated)	n
CCCCCCCCc1ccc(-c2ccc(C(=O)O)cc2)cc1	72.0
Cc1ccc2c(C)c(C(=O)Nc3sc4c(c3C(=O)NCc3ccco3)CCC4)oc2c1	n
O=C(CCCCCCC(=O)Nc1ccccc1O)N/N=C/c1ccc(Br)s1	n
Cc1ccc(NC(=O)CSc2nc3sc4c(c3c(=O)n2-c2ccccc2)CCC4)c(C)c1	n
COc1ccc(CC(=O)Nc2ccc(O)cc2C(=O)O)cc1OC	n
O=C(CSc1nnnn1-c1ccccc1)Nc1ccc(Br)cc1F	n
C[C@H]1CN([C@@H](C)CO)S(=O)(=O)c2ccc(Br)cc2O[C@H]1CN(C)Cc1ccc(F)cc1	n
O=C(O)c1cccc(CSc2nc(-c3ccc(Cl)cc3)cc(C(F)(F)F)n2)c1	50
COC1=C/C(=C/c2c(N)n3c(SC(C)C)nsc3nc2=O)C=CC1=O	n
CC(=O)Nc1nonc1-c1nc2ccccc2n1Cc1cccc2ccccc12	n
COC(=O)C1=CO[C@@H](O[C@@H]2O[C@H](CO)[C@@H](O)[C@H](O)[C@H]2O)[C@@H]2[C@@H]3CN4CCc5c([nH]c6ccccc56)[C@]4(C[C@H]12)O3	52
COc1ccccc1C(=O)CC(=O)C(=O)Nc1sc2c(c1C#N)CCC2	n
SMILES	EZH2 inh
COC(=O)c1c(NC(=S)Nc2cc3oc4ccccc4c3cc2OC)sc2c1CCC2	n
O=c1c(O[C@@H]2O[C@H](CO)[C@@H](O)[C@H](O)[C@H]2O)c(-c2ccc(O)c(O)c2)oc2cc(O)cc(O)c12	58
COC(=O)c1ccc(C)c(NC(=O)COc2ccccc2C)c1	n
CC(=O)c1c(C)oc2ccc(N(C(=O)c3ccncc3)S(=O)(=O)c3ccc(F)cc3C)cc12	n
Cc1cc(N(CC(=O)Nc2ccc3c(c2)OCCO3)S(C)(=O)=O)ccc1Br	n
COC(=O)c1cc(NC(=O)CC2Sc3ccccc3NC2=O)cc(C(=O)OC)c1 (configuration not stated)	n
C=CCSc1n[nH]c(=O)n1-c1cccc(Cl)c1	n
Nc1nc(SCC(=O)c2ccc(Oc3ccccc3)cc2)n[nH]1	n
Cc1ccc(-c2ccc3c(c2)O[C@H](CN(C)Cc2ccc(C(=O)O)cc2)[C@@H](C)CN([C@H](C)CO)S3(=O)=O)cc1	50.4
CCCCCCN(CCCCCC)C(=O)Cc1c(-c2ccc(F)cc2)[nH]c2ccccc12	n
C=C[C@H]1[C@H](O[C@@H]2O[C@H](CO)[C@@H](O)[C@H](O)[C@H]2O)OC=C(C(=O)OC)[C@H]1C[C@@H]1N[C@H](C(=O)O)Cc2c1[nH]c1ccccc21	98
COc1ccc(NC(=O)CSc2n[nH]c(N)n2)cc1Cl	n
COc1cc(-c2oc3cc(O)cc(O)c3c(=O)c2OC2OC(CO)C(O)C(O)C2O)ccc1O (configuration not stated)	56
CC(C)N(Cc1nc(-c2ccccc2Cl)no1)S(=O)(=O)c1ccc([N+](=O)[O-])cc1	n
COc1ccc(NC(=O)CSc2nnc(C)c(=O)[nH]2)cc1Cl	n
C/C=C1\[C@H](O[C@@H]2O[C@H](CO)[C@@H](O)[C@H](O)[C@H]2O)OC=C(C(=O)OC)[C@H]1CC(=O)OC	n
C[C@@H]1O[C@@H](Oc2cc(O)c3c(=O)c(O[C@@H]4O[C@@H](C)[C@H](O)[C@@H](O[C@@H]5OC[C@@H](O)[C@H](O)[C@H]5O)[C@H]4O[C@@H]4O[C@H](CO)[C@@H](O)[C@H](O)[C@H]4O)c(-c4ccc(O)cc4)oc3c2)[C@H](O)[C@H](O)[C@H]1O	n
COc1ccc(-c2nc(SCC(=O)Nc3ccc(Br)c(Cl)c3)n[nH]2)cc1	57
Cc1ccc(NC(=O)CSc2nc3ccccc3s2)cc1C	55
O=C(O)CCCCCC(=O)N/N=C/c1ccccc1	n
COc1ccc(/C=N/NC(=O)CCCCC(=O)NO)cc1	n
COc1ccc(S(=O)(=O)NC2(C(=O)O)CCCCC2)cc1	n
O=C(CCCCCCC(=O)Nc1ccccc1O)NN=C1CCCC1	n
